From PubChem BioAssay (Tox21) come the findings set out here.

Where “and” joins values, the source holds several entries; their conditions need not be identical. Equal entries are not always repeated. Values without a mark were called inactive. Records with an inconclusive call do not appear. Some structures have more than one record in an assay (separate samples or runs), and their calls can disagree. Calls of active or inactive are those of the source. Unless noted, calls come from the whole dose curve; as a rule, active = well fitted curve in the direction sought with a large enough effect in the repeat runs; inconclusive = weak or mixed curves; inactive = no such curve, though single readings can be large; an effect the other way counts as inactive or inconclusive.

Experiment [1] is described as follows: qHTS assay to identify small molecule agonists of the hypoxia (HIF-1) signaling pathway - cell viability counter screen (AID 1224844; calls by dose curve; note: nearly all actives have a fitted effect of over 50% in size; note: potency is the fitted concentration of half-maximal effect). Summed up:
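Tox21 10K compounds were added to HRE-bla ME-180 cells (0.5% dialyzed FBS) and incubated 17 hrs at 37C; ATP-based CellTiter-Glo luminescence then reported cell viability in the same wells.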

The nature of experiment [2]: qHTS assay to identify small molecule agonists of H2AX (AID 1224845; active = well fitted activation curve with a large enough effect in the signal ratio in the repeat runs, not every such curve was filed as active; the % refers to the signal ratio; note: potency is the fitted concentration of half-maximal effect). The procedure, abridged: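 Wild-type CHO-K1 cells plated overnight, then exposed 3 hr at 37C to compounds at 15 concentrations (0.76% DMSO). Lysed, then HTRF anti-pH2AX(S139)-cryptate/anti-H2AX-d2 detection after 24 hr at room temperature; emissions 665 and 620 nm.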
For orientation: Quantitative high-throughput screening tests each substance at several concentrations.

Experiment [3] is described as follows: qHTS assay to identify small molecule agonists of the hypoxia (HIF-1) signaling pathway (AID 1224846; active = well fitted activation curve with a large enough effect in the signal ratio in the repeat runs, not every such curve was filed as active; the % refers to the signal ratio; note: % is set by controls: 0 for no effect and ±100 for the full control effect). The procedure, abridged:
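Steps: seed ME-180 HRE-bla cells (2,000/well, 0.5% dialyzed FBS); incubate 5 hrs at 37C; pin-transfer compounds or DMSO; incubate 17 hrs; add LiveBLAzer B/G substrate CCF4-AM; measure reporter activation by FRET.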

Experiment [4] is described as follows: qHTS assay to identify small molecule agonists of H2AX - cell viability counter screen (AID 1224847; calls by dose curve; note: top concentration of the series differs between compounds; % is set by controls: 0 for no effect and ±100 for the full control effect; nearly all actives have a fitted effect of over 30% in size). The procedure, abridged: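 Cytotoxicity counter screen in wild-type CHO-K1 cells: a 3 hr compound treatment at 37C across 15 concentrations, followed by CellTiter-Glo luminescence to gauge viable cells.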
A short description of experiment [5]: qHTS RealTime-Glo MT Cell Viability Assay in HepG2 cells - 24 hour (AID 1224867). Note: % is set by controls: 0 for no effect and ±100 for the full control effect; nearly all actives have a fitted effect of over 50% in size. Summed up: (§1)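 HepG2 cells were seeded at 600 cells/well together with NanoLuc luciferase and a cell-permeant prosubstrate, preincubated 5 h at 37 C/5% CO2, then pin-dosed with compounds in DMSO. Nonlytic luminescence from viable cells was read at each time point.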
Experiment [6] is described as follows: qHTS RealTime-Glo MT Cell Viability Assay in HEK293 cells - 32 hour (AID 1224868). Note: nearly all actives have a fitted effect of over 50% in size. Note: potency is the fitted concentration of half-maximal effect. Summed up:
(§2)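 HEK293 cells were seeded at 600 cells/well together with NanoLuc luciferase and cell-permeant prosubstrate, preincubated 5 h at 37 C/5% CO2, then given compound in DMSO by pintool. Luminescence from viable-cell prosubstrate reduction was read repeatedly over 40 h.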

The nature of experiment [7]: A CellTox Green Cytotoxicity Assay to monitor cytotoxicity in HEK293 cells - 0 hour (AID 1224869). Note: % is set by controls: 0 for no effect and ±100 for the full control effect; nearly all actives have a fitted effect of over 50% in size. The procedure, abridged: (§3)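 Cytotoxicity was tracked continuously in HEK293 cells by a DNA-binding dye excluded from viable cells. Compounds were transferred in DMSO 5 h after seeding; fluorescence was recorded at intervals up to 40 h.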
A short description of experiment [8]: qHTS RealTime-Glo MT Cell Viability Assay in HepG2 cells - 40 hour (AID 1224870). Summed up:
(§4)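 HepG2 cells mixed with RealTime-Glo MT reagents (NanoLuc plus cell-permeant prosubstrate) were seeded at 600 cells/well, incubated 5 h at 37 C/5% CO2, then pinned with compounds in DMSO; nonlytic luminescence tracked viability during 40 h treatment.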

Experiment [9] is described as follows: A CellTox Green Cytotoxicity Assay to monitor cytotoxicity in HEK293 cells - 40 hour (AID 1224871). Note: nearly all actives have a fitted effect of over 45% in size. Note: potency is the fitted concentration of half-maximal effect. Summed up: as §3
Experiment [10] is described as follows: qHTS RealTime-Glo MT Cell Viability Assay in HEK293 cells - 16 hour (AID 1224872). Note: nearly all actives have a fitted effect of over 50% in size. Note: potency is the fitted concentration of half-maximal effect. Summed up: as §2
Experiment [11] can be described thus: qHTS RealTime-Glo MT Cell Viability Assay in HepG2 cells - 8 hour (AID 1224873). Note: % is set by controls: 0 for no effect and ±100 for the full control effect; nearly all actives have a fitted effect of over 55% in size. The procedure, abridged:
as §4

Experiment [12] in a line: qHTS RealTime-Glo MT Cell Viability Assay in HEK293 cells - 40 hour (AID 1224874). For max response: % is set by controls: 0 for no effect and ±100 for the full control effect. Note: nearly all actives have a fitted effect of over 50% in size. Note: potency is the fitted concentration of half-maximal effect. The conditions noted are these: RealTime-Glo luminescence; max response: hits give low values. Summed up:
(§5)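 Nonlytic bioluminescent viability monitoring. HEK293 at 600 cells/well with reagent; 5 h settle; compound transfer by pintool; plates held at 37 C and read at set time points.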

Experiment [13] can be described thus: A CellTox Green Cytotoxicity Assay to monitor cytotoxicity in HEK293 cells - 24 hour (AID 1224875). Note: % is set by controls: 0 for no effect and ±100 for the full control effect; nearly all actives have a fitted effect of over 45% in size. The procedure, abridged:
as §3

Experiment [14] can be described thus: A CellTox Green Cytotoxicity Assay to monitor cytotoxicity in HepG2 cells - 16 hour (AID 1224876). Note: % is set by controls: 0 for no effect and ±100 for the full control effect; nearly all actives have a fitted effect of over 45% in size. Summed up: (§6)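 Real-time, homogeneous cytotoxicity readout: dead-cell DNA staining by CellTox Green in HepG2 monolayers, fluorescence measured at timed intervals up to 40 h of continuous compound exposure.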
The nature of experiment [15]: qHTS RealTime-Glo MT Cell Viability Assay in HepG2 cells - 32 hour (AID 1224877). Note: % is set by controls: 0 for no effect and ±100 for the full control effect; nearly all actives have a fitted effect of over 55% in size. The procedure, abridged: as §1
The nature of experiment [16]: A CellTox Green Cytotoxicity Assay to monitor cytotoxicity in HepG2 cells - 40 hour (AID 1224879). Note: nearly all actives have a fitted effect of over 40% in size. Note: potency is the fitted concentration of half-maximal effect. Summed up:
as §6

Experiment [17] is described as follows: qHTS RealTime-Glo MT Cell Viability Assay in HEK293 cells - 0 hour (AID 1224880). Note: top concentration of the series differs between compounds; % is set by controls: 0 for no effect and ±100 for the full control effect; nearly all actives have a fitted effect of over 45% in size. Summed up:
as §5

Experiment [18] can be described thus: qHTS assay to identify small molecule antagonists of the estrogen related receptor (ERR) signaling pathway from Tox21 library (AID 1224848). The procedure, abridged:
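Screening used an ERR reporter line supplied by NTP, exposed for 18 h at 37 C to library compounds delivered in DMSO. Signal was luciferase luminescence developed with ONE-Glo at room temperature for 30 min.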

Experiment [19] can be described thus: qHTS assay to identify small molecule agonists of the estrogen related receptor (ERR) signaling pathway from Tox21 library (AID 1224849; calls by dose curve; note: % is set by controls: 0 for no effect and ±100 for the full control effect; nearly all actives have a fitted effect of over 15% in size). The settings on record: ERR reporter cell line, ONE-Glo luciferase, 18 h. The procedure, abridged: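 Agonist signal is luciferase luminescence from an ERR reporter cell line treated 18 h at 37 C with DMSO-dissolved compounds, read 30 min after ONE-Glo addition at room temperature.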

Experiment [20] can be described thus: A CellTox Green Cytotoxicity Assay to monitor cytotoxicity in HepG2 cells - 24 hour (AID 1224878). The procedure, abridged:
as §6

On to `NC(=O)NC(N)=O`, for which the Potency entry in experiment [1], in experiment [2], in experiment [4], in [5], in experiment [6] and in experiment [7] was “inactive” throughout. Further, the Potency entry in [8], in experiment [9], in experiment [10], in [11], in experiment [13] and in experiment [14] was “inactive” throughout. In addition, the Potency entry in [15], in [16] and in experiment [17] was “inactive” each time. The result in [3] was inactive. Also, the max response in experiment [12] was 1.11% and 4.69%.
Consider `NC(=O)c1ncn([C@@H]2O[C@H](CO)[C@@H](O)[C@H]2O)n1`, for which the Potency in experiment [1] is 18.3 µM (active); in experiment [2] it was 53.2 µM (active). The Potency result in experiment [4], in experiment [5], in experiment [6], in experiment [7], in experiment [8] and in experiment [9] was “inactive” throughout. Moreover, the Potency entry in experiment [10], in experiment [11], in [13], in experiment [14], in [15] and in experiment [16] was “inactive” each time. Also, in [17], the Potency result is “inactive”. The max response in [12] was 2.04%.
Consider `O=C(NCC1CCCCN1)c1cc(OCC(F)(F)F)ccc1OCC(F)(F)F` (centres undefined), for which the Potency result in [1], in experiment [2], in experiment [4], in [5], in experiment [6] and in experiment [7] was “inactive” throughout. The Potency entry in experiment [8], in experiment [9], in [10], in experiment [11], in experiment [13] and in experiment [14] was “inactive” each time. The Potency entry in [15], in experiment [16] and in [17] was “inactive” each time.
For `Nc1nc(N)c2nc(-c3ccccc3)c(N)nc2n1`, the Potency entry in experiment [1], in experiment [4], in experiment [5], in experiment [6], in [7] and in [8] was “inactive” each time. Further, the Potency entry in experiment [9], in experiment [10], in [11], in experiment [13], in experiment [14] and in experiment [15] was “inactive” in each case. Moreover, the Potency entry in experiment [17] was “inactive”. Also, the Potency was 24.6 µM (active) and 21.7 µM (active) in experiment [18]; 24.8 µM (active) and 19.5 µM (active) in experiment [12]; 49.5 µM (active) and 49 µM (active) in experiment [16]. In addition, the activity change, positive = activation was -33.8% in experiment [19] (at 42.5 µM (top of the series)); -44.9% and -45.9% in experiment [19] (at 92.4 µM (top of the series)). In addition, in [12], the max response is -27.6%.
As to `C=C(C)CC(C)(C)C`, the Potency entry in [1], in experiment [2], in [4], in experiment [5], in experiment [6] and in experiment [7] was “inactive” in each case. Besides, the Potency entry in [8], in experiment [9], in experiment [10], in experiment [11], in [13] and in experiment [14] was “inactive” each time. Moreover, the Potency entry in [15], in experiment [16] and in experiment [17] was “inactive” throughout. For the same compound, the call in experiment [3] was inactive. Besides, the max response in experiment [12] is 7.8% and -7.58%.
On to `COc1ccc2cc3[n+](cc2c1OC)CCc1cc2c(cc1-3)OCO2`, for which the Potency entry in [2], in experiment [4], in [5], in experiment [7], in experiment [8] and in experiment [11] was “inactive” throughout. In addition, the Potency result in experiment [13], in [14], in [15], in experiment [20], in [16] and in experiment [17] was “inactive” throughout. Besides, in [3], the call was inactive. Further, the Potency was 976 nM (active) and 3.35 µM (active) in experiment [18]; 4.93 µM (active) and 10.7 µM (active) in experiment [6]; 22 µM (active) and 19 µM (active) in [9]; 4.4 µM (active) in experiment [10]; 4.4 µM (active) and 9.52 µM (active) in [12]. Further, the activity change, positive = activation in experiment [19] (at 42.5 µM (top of the series)) is -43.6%; in [19] (at 92.4 µM (top of the series)), -64.1%.
